An excerpt weighted towards active compounds, which were near 2.6% of everything screened.
Cruzain Triton: cruzain (T. cruzi) inhibition with detergent | purified cruzain, Z-FR-AMC fluorescence, 0.01% Triton | Potency, µM, for the others: max response, negative = inhibition, most hits filed as inhibitors | actives 0.43% (n = 200,000) | P25779;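 note: plate controls were neutral wells for no effect and buffer without enzyme for full effect; nearly all actives have a fitted effect of over 40% in size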
Target sequence (P25779 123-467 limits assumed): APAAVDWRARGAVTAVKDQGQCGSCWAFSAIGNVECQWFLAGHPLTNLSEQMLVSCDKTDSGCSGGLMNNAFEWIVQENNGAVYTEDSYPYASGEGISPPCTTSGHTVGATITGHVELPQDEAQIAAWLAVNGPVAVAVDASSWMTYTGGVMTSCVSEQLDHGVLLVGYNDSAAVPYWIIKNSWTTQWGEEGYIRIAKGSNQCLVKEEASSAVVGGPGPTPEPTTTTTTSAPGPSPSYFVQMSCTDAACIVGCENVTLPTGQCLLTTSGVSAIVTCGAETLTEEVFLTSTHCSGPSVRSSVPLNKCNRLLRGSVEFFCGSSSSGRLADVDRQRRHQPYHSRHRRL
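Cysteine protease activity tested under reducing, mildly acidic conditions (100 mM sodium acetate pH 5.5, 5 mM DTT) plus 0.01% Triton X-100. Cruzain 1.5 nM; substrate Z-FR-AMC 2 uM; 15 min compound preincubation at room temperature.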
Cruzain inh noDet: inhibitors of Trypanosoma cruzi cruzain without detergent | P25779 | purified cruzain, Z-FR-AMC fluorescence, no detergent | Potency, µM, inactives show max response, negative = inhibition, most hits filed as inhibitors | actives 2.3% (n = 200,000) | AID 1476;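 note: plate controls were enzyme without inhibitor for no effect and buffer without enzyme for full effect; nearly all actives have a fitted effect of over 40% in size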
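Detergent-free condition (0.00005% Triton X-100) in acetate buffer pH 5.5 with DTT. 1.5 nM enzyme and compound were pre-mixed 15 min, then 2 uM Z-FR-AMC substrate added; reaction progress from fluorescence change between first and third reads (60 s).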
An asterisk follows results filed as active; ? = inconclusive. Calls come from the whole dose curve; as a rule, active = well fitted curve in the direction sought with a large enough effect; inconclusive = small, poorly fitted or top-dose-only effect, or another doubt; inactive = no such curve, though single readings can be large; an effect the other way counts as inactive or inconclusive. Potency is the fitted concentration of half-maximal effect.

SMILES	Cruzain Triton	Cruzain inh noDet
N#Cc1cc(-c2ccc(Cl)cc2)cn(Cc2c(Cl)cccc2Cl)c1=O	0%	-23%
Cc1cc(/C=C(\C#N)C(=O)Nc2ccc(Cl)cc2)c(C)n1-c1ccc(N2CCOCC2)c([N+](=O)[O-])c1	-6%	7.9µM*
Cc1ccc2[nH]cc(C(c3ccccc3)c3cccs3)c2c1 (stereo not given)	-4%	-23%
COc1ccc(NS(=O)(=O)c2ccc(N3CCCC3)c(NC(=S)Nc3cccc(S(=O)(=O)N(C)C)c3)c2)cc1	-16%	-14%
Cc1ccc(-n2nc3cc(C)c(NC(=S)NC(=O)/C=C/c4ccco4)cc3n2)cc1	-5%	?
CCn1cc(C(=O)NCCc2ccc(Cl)cc2)c(=O)c2cc(S(=O)(=O)N3CCC(C)CC3)ccc21	-3%	-6%
O=C(COC(=O)CSc1cccc2cccc(Cl)c12)Nc1ncc(C(F)(F)F)cc1Cl	?	25µM*
COc1cccc(NC(=O)Cn2c(=O)c3cccn3c3ccc(F)cc32)c1	-10%	18%
O=C(c1ccc2c(c1)N(Cc1ccccc1F)C(=O)c1ccccc1S2(=O)=O)N1CCc2ccccc21	0%	3%
Cc1ccc(C(=O)Cn2c3c(sc2=N)CCCC3)cc1	-4%	7%
COc1ccc(CN(Cc2ccco2)c2cnc(S(C)(=O)=O)nc2C(=O)Nc2ccc(C)c(C)c2)cc1	-3%	20µM*
O=C(CSc1nnc(-c2c[nH]c3ccccc23)o1)c1ccc(-c2ccccc2)cc1	-1%	5µM*
CN1C(C(=O)c2ccccc2)=C(NC(=O)c2ccccc2Br)c2ccccc2S1(=O)=O	-6%	-13%
O=C(CSc1ncnc2scc(-c3ccc(F)cc3)c12)c1ccc2c(c1)OCCO2	-6%	?
COc1ccc(/C=N/OC/C(O)=C(\C#N)c2nc3ccccc3[nH]2)cc1	2%	-29%
Cc1ccc(Cl)cc1N	5%	-3%
COC(=O)c1ccc(NC(=O)COc2ccccc2OC)cc1	-1%	-3%
CN(CCOc1ccc(-c2ccn(S(=O)(=O)c3ccc(Cl)cc3)n2)cc1)c1ccccn1	2%	-29%
COC(=O)c1sc(NC(=O)c2cc(-c3ccccc3)nc3ccccc23)c(C#N)c1C	-6%	-20%
COc1ccc(NC(=O)Cn2c(=O)n(Cc3ccco3)c(=O)c3cc(OC)c(OC)cc32)cc1	-3%	-3%
O=S(=O)(c1ccc(Br)cc1)c1nc(-c2ccco2)oc1SCc1ccccc1Cl	-1%	11%
CCn1cc(C(=O)NCc2ccccc2Cl)c(=O)c2cc(S(=O)(=O)N3CCCCC3)ccc21	-1%	-5%
CN(C)S(=O)(=O)c1ccc(C(=O)Nc2nnc(SCc3ccccc3)s2)cc1	-3%	3.2µM*
CCOC(=O)c1cc2c(=O)n3ccccc3nc2n(C(C)C)c1=NC(=O)C(C)(C)Oc1ccc(Cl)cc1	-1%	1%
O=C(c1ccc2c(c1)N(Cc1cccc(Cl)c1)C(=O)c1ccccc1S2(=O)=O)N1CCCCC1	-4%	2%
SMILES	Cruzain Triton	Cruzain inh noDet
Cc1ccc(C(=O)N2CCN(c3ccc(Cl)cc3)CC2)cc1	1%	-7%
Cn1c(SCC(=O)c2cc3ccccc3o2)nnc1-c1ccccc1	-10%	-9%
Cc1cccn2c(=O)c3cc(C(=O)NC(C)C)c(=N)n(Cc4ccncc4)c3nc12	32µM*	?
Nc1ccc(N2CCCCCC2)cc1	-9%	32µM*
CCC(c1nnnn1Cc1cccs1)N1CCN(c2nc3ccccc3s2)CC1 (stereo not given)	-3%	?
O=C(COc1cccc(Cl)c1)Nc1nc(-c2ccc(S(=O)(=O)N3CCOCC3)cc2)cs1	1%	13µM*
C=CCn1c(SCC(=O)Nc2ccccc2)nc2scc(-c3cccs3)c2c1=O	-6%	25µM*
Cc1cc2cc(CNC(=O)c3ccc4c(c3)OCO4)ccc2n1C	-2%	20µM*
COc1ccc(N2CCN(CCNC(=O)CCNS(=O)(=O)c3cccs3)CC2)cc1	2%	-7%
Cc1ccc(CCNC(=O)c2ccc3c(c2)c(C)c(C)n3Cc2ccccc2)cc1	2%	13µM*
COc1ccc(Nc2ccc3cc(S(=O)(=O)N4CCCC4)ccc3n2)cc1Cl	-4%	25µM*
COc1ccc(Nc2oc(-c3ccc(COc4cccc(C)c4)o3)nc2C#N)cc1	-6%	16µM*
COc1ccc(N/C(N)=N/c2nc(CSc3ccc(Cl)cc3)cc(=O)[nH]2)cc1	-5%	-18%
O=C(NCCc1cn2ccccc2n1)c1ccccc1F	-14%	?
COc1ccc(OC)c(S(=O)(=O)N2CCN(c3c(C)cccc3C)CC2)c1	-6%	?
CCc1ccc(S(=O)(=O)c2nnn3c2nc(NCc2cccs2)c2sccc23)cc1	-6%	-7%

Source: PubChem BioAssay (National Center for Advancing Translational Sciences (NCATS))
